SMILES strings stand for the structures. Hit rate of the full screen: of about 360,000 compounds, about 3,700 (1%) were called active. Not shown: some 2% with an inconclusive outcome.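 The calls were made as follows: active = normalized GFP-positive differentiation at or above the plate's own cutoff, the solvent-only control mean plus 3 SD; inconclusive = no clear call, values can overlap the other calls; inactive = the rest.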 The list comes from a sample in which actives are over-represented; it also holds similar structures and randomly drawn compounds.

The test is described as follows: induction of myeloid progenitor differentiation, primary screen, cell-based, flow cytometry, MLPCN library (AID 624256).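 As to GFP+ MAC1+ double positive: cells exposed to compound for four days before flow analysis.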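 As to normalized GFP-positive differentiation: cells exposed to compound for four days before flow analysis; 0% = DMSO wells and 100% = fulvestrant positive control at 5 µM.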 The conditions noted are these: ER-HoxA9 myeloid progenitors, lysozyme-GFP differentiation, at 10 µM; GFP+ MAC1+ double positive: measured here: differentiation confirmed by MAC1 staining, stronger effect = higher value; normalized GFP-positive differentiation: stronger effect = higher value. (In general: A flow cytometer gives signals particle by particle.)
Regarding `COc1ccc(CC(N)c2csc(NC(=O)NC(c3ccccc3)c3ccccc3)n2)cc1` (stereo unspecified), the GFP+ MAC1+ double positive stood at 1.7% and the result was inactive.

Consider `CC(C)OC(=O)c1ccc(NCc2cc(O)ccc2O)cc1Cl`, for which the GFP+ MAC1+ double positive worked out at 7.3% and the normalized GFP-positive differentiation is 354% (active).

For the molecule `CCc1noc(C)c1C(=O)Nc1nc(-c2ccccc2)cs1`, the GFP+ MAC1+ double positive amounted to 2.2% and the normalized GFP-positive differentiation is 32.2% (active).

As to `CCc1ccc(NC(=O)C(=O)NNC(=O)c2cccs2)cc1`, the GFP+ MAC1+ double positive is 1.8% and the result was inactive.

In the case of `O[C@H]1CN(Cc2cccs2)[C@@H](c2ccc(Cl)cc2)C[C@@H]1n1cc(C2CC2)nn1`, the GFP+ MAC1+ double positive worked out at 1.3% and the normalized GFP-positive differentiation was 3.49% (inactive).

On to `COc1ccc(C2C(C#N)=C(N)N(c3ncn[nH]3)C3=C2C(=O)CCC3)cc1` (stereo unspecified), for which the GFP+ MAC1+ double positive stood at 0.3% and the call was inactive.

Take `CSCCC(NS(=O)(=O)c1ccccc1F)C(=O)N1CC=C(c2ccccc2)CC1` (stereo unspecified): the GFP+ MAC1+ double positive was determined as 1.3% and the normalized GFP-positive differentiation was 63.9% (active).

Take `CCCCNC(=O)c1nc(C2CCN(S(=O)(=O)c3ccc(F)c(F)c3)CC2)oc1-c1cccc(C(F)(F)F)c1`: the GFP+ MAC1+ double positive came out at 0.6% and the outcome was inactive.

For the molecule `O=[N+]([O-])c1ccccc1Nc1ccc(O)cc1`, the GFP+ MAC1+ double positive is 0.4% and the outcome was inactive.

As to `O=S1(=O)CC(N2CCN(CCO)CC2)CN1Cc1cn(Cc2cccc(Cl)c2)nn1` (stereo unspecified), the GFP+ MAC1+ double positive came to 1.8% and the call was inactive.

On to `COc1cccc2sc3cc(NCC[C@@H]4CCCN4C)ccc3c(=O)c12`, for which the GFP+ MAC1+ double positive was 1.3% and the call was inactive.

As to `O=C1Nc2cc(C(=O)N3CCN(c4ccc(F)cc4)CC3)ccc2NC1CSCc1cccc(F)c1` (stereo unspecified), the GFP+ MAC1+ double positive was 10.1% and the normalized GFP-positive differentiation is 56.9% (active).

`O=C(NCc1cccnc1)c1cc(C2CCCCN2C(=O)CCc2ccccc2)on1` (stereo unspecified): the GFP+ MAC1+ double positive came out at 0.7% and the call was inactive.

Take `Cc1cc2nc(-c3ccc(F)cc3)c(Cc3ccsc3)n2c(C)c1Br`: the GFP+ MAC1+ double positive came to 1.3% and the call was inactive.

Turning to `Cc1cc(Br)cn2c(Cc3cccc(F)c3)c(-c3cccc(Br)c3)nc12`, the GFP+ MAC1+ double positive amounted to 0.6% and the molecule was classed as inactive.

Consider `Nc1nc2c(Br)ccc(Br)c2cc1C(=O)NCCc1ccccc1`, for which the GFP+ MAC1+ double positive was 0.7% and the outcome was inactive.

Turning to `OC[C@@H]1CN(Cc2ccncc2)C[C@H](n2cnc3c(N4CCN(c5ccccc5)CC4)ncnc32)O1`, the GFP+ MAC1+ double positive stood at 1.1% and the molecule was called inactive.

Take `CCOc1ccc(-n2c(SCC(=O)Nc3cc(C(=O)O)ccc3Cl)nc3ccccc3c2=O)cc1`: the GFP+ MAC1+ double positive worked out at 1.1% and the molecule was classed as inactive.

Consider `CCC(C)CN1C(=O)CSCC1(C)C(=O)NCc1ccccc1` (stereo unspecified), for which the GFP+ MAC1+ double positive was determined as 1.5% and the outcome was inactive.

As to `O=C(NCc1ccc(F)cc1)c1cc(C2CCCCN2C(=O)c2ccccn2)on1` (stereo unspecified), the GFP+ MAC1+ double positive turned out to be 2.6% and the result was inactive.

Take `CCCCNC(=O)C[C@@H]1C[C@@]2(C(=O)OC)CC(C)(C)CC=C2N(Cc2ccco2)C1=O`: the GFP+ MAC1+ double positive amounted to 2.1% and the result was inactive.

Turning to `CCN(CC)S(=O)(=O)c1ccc(N2CCOCC2)c(NC(=O)c2ccc(=O)n(C)n2)c1`, the GFP+ MAC1+ double positive came out at 0.1% and the outcome was inactive.

As to `CCCCC[C@H](C)N1C[C@@H](COCc2ccccc2)Oc2cc(N3CC[C@@H](N(C)C)C3)ccc2S1(=O)=O`, the GFP+ MAC1+ double positive was found to be 1.2% and the call was inactive.
